DT40 TDP1 no CPT = qHTS for Inhibitors of human tyrosyl-DNA phosphodiesterase 1 (TDP1): qHTS in cells in absence of CPT; DT40 Tdp1-/- hTDP1 cells, no CPT, ATP luminescence, 48 h; 420,000 compounds, 15% hits; Potency, µM (series often up to 46.2 µM), most hits filed as inhibitors; note: nearly all actives have a fitted effect of over 55% in size
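Camptothecin absent (DMSO only). Human TDP1-complemented DT40 knockout cells, 400 cells/well, 37 °C for minimum 48 hr; ATP measured via CellTiter-Glo, 30 min dark incubation, luminescence.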
HT1080NT lethal = kills 2HG-producing HT-1080-NT fibrosarcoma cells | HT-1080-NT fibrosarcoma viability, CellTiter-Glo ATP luminescence, 48 h | Potency, µM (highest dose often 46.1 µM), most hits filed as cytotoxic | 360,000 compounds, 1.6% hits;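 note: NT is the 2HG producing partner of a matched IDH1 knockdown line; nearly all actives have a fitted effect of over 55% in size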
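Viability by CellTiter-Glo luminescence after 48 h compound exposure at 37C of HT-1080-NT cells (750/well, RPMI, 5% FBS). % activity scaled between DMSO wells and medium-only wells, then curve-fitted and categorized by curve class.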
KB-V1 cytotox = kills drug-selected multidrug resistant KB-V1 cells; KB-V1 MDR cells viability, CellTiter-Glo, 72 h; 400,000 compounds, 3.4% hits; Potency, µM (highest dose often 46.1 µM), usual class: cytotoxic; AID 1347076; note: nearly all actives have a fitted effect of over 60% in size
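qHTS viability screen in drug-selected KB-V1 MDR cells: 72 h compound treatment at 37 degrees C, ATP luminescence end point.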
HT1080 IDH1KD tx = kills HT-1080 cells with IDH1 knockdown. 360,000 compounds, 2% hits. HT-1080 IDH1 knockdown viability, ATP luminescence, 48 h. Potency, µM (doses to about 46.1 µM), actives largely listed as cytotoxic
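Cytotoxicity counter-line: IDH1KD HT-1080, 48 h, CellTiter-Glo. Curves classed by r2, magnitude and activity.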
KB-3-1 cytotox = KB-3-1 parental cell cytotoxicity | KB-3-1 viability, CellTiter-Glo ATP luminescence, 72 h | Potency, µM (titrated, usually from 46.1 µM), usual class: cytotoxic | 400,000 compounds, 1.4% hits; note: nearly all actives have a fitted effect of over 60% in size
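Parental KB-3-1 adenocarcinoma cells in phenol-red-free DMEM with 10% FBS were pin-treated with compounds at several concentrations, incubated 72 h at 37 °C, and viability read by CellTiter-Glo luminescence; concentration-effect curves were fitted after normalization.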
TDP1 cell CPT = growth inhibition of DT40 Tdp1-/-;hTDP1 cells with camptothecin (screen for TDP1 inhibitors). chicken DT40 Tdp1-/-;hTDP1 cells + 20 nM CPT, ATP luminescence, 48 h. Potency, µM (doses to about 46.2 µM), hits mostly inhibitors. 420,000 compounds, 12% hits. AID 686979; note: nearly all actives have a fitted effect of over 55% in size
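Cell growth measured by CellTiter-Glo luminescence after a minimum 48 h, 37 C compound exposure with 20 nM CPT in Tdp1-knockout DT40 cells stably expressing hTDP1, seeded 400/well; qHTS titration format.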
Hits are given with their value; . = inactive; ? = inconclusive; / = no result shown; [ ] = remark or other dose. An excerpt weighted towards active compounds, which were near 19% of everything screened. Calls come from the whole dose curve; as a rule, active = well fitted curve in the direction sought with a large enough effect; inconclusive = small, poorly fitted or top-dose-only effect, or another doubt; inactive = no such curve, though single readings can be large; an effect the other way counts as inactive or inconclusive.

SMILES	DT40 TDP1 no CPT	HT1080NT lethal	KB-V1 cytotox	HT1080 IDH1KD tx	KB-3-1 cytotox	TDP1 cell CPT
NC(=O)c1ccccc1NC(=O)/C=C/c1ccc(Cl)cc1	16.4µM	?	14.6µM	?	.	?
Cc1cc(C)c(C(=O)c2cccs2)c(C)c1	.	.	?	.	.	.
COc1ccc(CNC(=O)O[C@@H]2C[C@H]3C(=O)N(c4ccccc4)C(=O)[C@H]3[C@@]3(CN(S(=O)(=O)c4ccc(C)cc4)C[C@H]3C)[C@@H]2O)cc1OC	25.9µM	.	.	.	.	?
CCCSc1nc(C)cc(=O)[nH]1	.	.	.	.	.	.
Cc1nc(N)nc(N)c1-c1ccc([N+](=O)[O-])cc1	1.5µM	.	.	10µM	.	?
O=C(CCCn1c(=O)c2ccccc2n(Cc2cccc(Cl)c2)c1=O)NCCc1ccc(Cl)cc1	18µM	/	/	/	/	?
C/C=C/Cn1c(SCc2ccc(Cl)cc2)nc2c1c(=O)[nH]c(=O)n2C	23.1µM	?	?	?	.	18.4µM
CCOC(=O)C1(CCOc2ccccc2)CCN(Cc2ccncc2)CC1	26µM	.	?	.	.	?
CCN1/C(=C2/SC(=S)N(NC(C)=O)C2=O)Sc2ccc(OC)cc21	?	.	.	.	.	?
Cc1ccc(NC(=O)COC(=O)c2ccc([N+](=O)[O-])o2)cc1S(=O)(=O)N1CCCCC1	.	.	.	.	.	.
Cc1nc2c(C(=O)NCc3ccco3)cnn2c(C)c1Cc1ccc(F)cc1Cl	?	.	.	.	.	11µM
COc1ccc(C(C)=O)c(Oc2cc(NN3CCCCC3)c([N+](=O)[O-])cc2[N+](=O)[O-])c1	.	.	.	.	.	.
CCOc1ccc(S(=O)(=O)NN2Cc3ccccc3C2=N)cc1	.	.	.	.	.	.
C=C(C)C(=O)NNc1ccccc1	7.3µM	7.3µM	.	21µM	.	5.2µM
Cc1ccc(OCc2nc(-c3ccc(C(=O)NCCc4ccc(Cl)cc4)cc3)oc2C)cc1	.	/	.	/	.	?
CSCCC(NC(=O)/C(=C/c1ccc(F)cc1)NC(C)=O)C(=O)O (stereo not drawn)	.	.	.	.	.	.
O=c1oc2ccc(Cl)cc2cc1-c1nc(-c2cccs2)no1	.	/	/	/	/	.
O=C(CC(C(=O)c1ccccc1)c1ccccc1)c1ccccc1 (stereo not drawn)	21µM	.	?	.	.	?
CC(C)C(C(=O)NCc1ccccc1)N1CCN(C(=O)C2CCCO2)CC1 (stereo not drawn)	.	.	.	.	.	.
CCOC(=O)Cn1c(S(=O)(=O)Cc2ccccc2)nc2ccccc21	?	.	.	.	.	.
O=S(=O)(/N=C(/c1ccccc1)N1CCCCCC1)c1ccccc1	.	.	?	.	.	.
CCCSc1ncc(Cl)c(C(=O)Nc2ccc(S(=O)(=O)N(C)c3ccccc3)cc2)n1	21µM	/	/	/	/	?
CCOC(=O)c1ccc(NC(=O)c2nc[nH]c2C(=O)NC[C@H](C)O)cc1	?	.	.	.	.	.
COc1cc(NC(=O)c2cc(-c3cccnc3)nc3ccc(Br)cc23)cc(OC)c1	21µM	.	.	.	?	?
CCCCN1C(=O)Nc2ccccc2S1(=O)=O	.	.	.	.	.	.
SMILES	DT40 TDP1 no CPT	HT1080NT lethal	KB-V1 cytotox	HT1080 IDH1KD tx	KB-3-1 cytotox	TDP1 cell CPT
COc1ccc(Nc2cc(C)nc3nc(C)nn23)cc1Cl	.	.	.	.	.	.
CC1(C)CC2(CC(c3ccccc3F)c3cc(Cl)c(O)cc3O2)NC(=S)N1 (stereo not drawn)	3.66µM	?	?	?	.	2.06µM
COC(=O)C1CSC(c2ccc(Cl)cc2)N1C(=O)c1ccccc1 (stereo not drawn)	18.4µM	.	.	.	.	20.6µM
COCCn1c(SCc2ccc(C(=O)OC)o2)nnc1-c1c[nH]c2ccccc12	?	.	?	.	.	.
Cc1ccc(NC(=O)C2CCCN(S(=O)(=O)c3cccc4cccnc34)C2)c(Br)c1 (stereo not drawn)	?	/	.	/	.	?
COc1ccccc1CNC(=O)CCS(=O)(=O)c1ccc2c(c1)oc(=O)n2C	.	/	.	/	?	.
C[N+]1(C)CCC(=C(c2ccccc2)c2ccccc2)CC1	.	.	.	.	.	?
COc1ccc(Cc2noc(-c3ccc([N+](=O)[O-])cc3)n2)cc1OC	?	.	?	.	?	25.9µM
Cc1nc2c(OCc3cccc(Cl)c3)cccn2c1N(C)Cc1cccs1	16.4µM	?	18.4µM	?	?	20.6µM
COc1ccc(N2CCN(C(=O)CN3CCSc4ccccc43)CC2)cc1	/	/	?	/	.	/
Cc1ccc(Sc2c(O)c3ccccc3n(C)c2=O)cc1	.	.	.	.	.	.
CCn1nc(C)cc1C(=O)NC1CCCc2c1cnn2-c1ccc(C)c(C)c1 (stereo not drawn)	?	.	/	?	/	?
COC(=O)C[C@@H]1C=C[C@@H](NC(=O)CN(C)C)[C@@H](CO)O1	.	.	.	.	.	.
COc1ccccc1NS(=O)(=O)c1ccc(Cl)c(NC(=S)NC(=O)C2CCCC2)c1	29µM	.	?	?	.	23µM
Cc1cccc(NS(=O)(=O)c2cccc(C(=O)N3CCCCCCC3)c2)c1	5.2µM	.	.	.	.	18µM
Oc1ccc(-c2onc(C(F)(F)F)c2-c2cscn2)c(O)c1	21µM	.	?	.	.	?
CCOC(=O)c1sc(NC(=O)CCN2CCCCCC2)c(C(=O)OCC)c1C	?	?	.	?	.	?
Cc1cc(C(=O)N/N=C/c2ccc[nH]2)n[nH]1	.	.	.	.	.	.
O=C(NCCc1cccc(Cl)c1)c1ccc(Cl)c([N+](=O)[O-])c1	21µM	?	.	.	.	?
CCCCn1c(SCC(=O)c2ccc(OC)cc2OC)nc2cc(S(N)(=O)=O)ccc21	?	.	18µM	.	.	.
CCCCNC(=S)N/N=C/c1ccc(C)s1	?	.	?	.	.	?
CCN(CC(=O)Nc1cccc(Br)c1)Cc1nc2ccccc2c(=O)[nH]1	4.6µM	.	.	.	.	5.2µM
Cc1csc(N(C(=O)Cc2ccccc2F)c2ccccc2)n1	23.1µM	.	.	.	.	?
O=[N+]([O-])c1ccc(N/N=C/c2cccc(O)c2O)c(S(=O)(=O)N2CCOCC2)c1	13µM	.	?	.	?	10µM
